Screening data as filed in PubChem BioAssay.
G9a inh – G9a (human) methyltransferase inhibition; Potency, µM (doses to about 102 µM), for inactives: at the highest dose activity, negative = inhibition, most hits filed as inhibitors; G9a H3K9 monomethylation, AlphaScreen, 2 h; 350,000 compounds, 8.8% hits; AID 504332; Q96KQ7; also: % is scaled to controls: 0 for no effect and ±100 for the full control effect; nearly all actives have a fitted effect of over 75% in size
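Compounds were preincubated with 20 nM G9a for 15 min, after which biotinylated H3K9 peptide (500 nM) and SAM (20 uM) started a 2 h room-temperature reaction. Monomethylated product was quantified by antibody-based AlphaScreen chemiluminescence.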
HP1b chromo inh – HP1-beta chromodomain-methylated histone interaction inhibition. 390,000 compounds, 0.56% hits. P83916. AlphaScreen HP1-beta / biotin-H3K9me3 peptide binding. AID 540317. Potency, µM (doses to about 114 µM), inactives show at the top dose activity change, negative = inhibition, usual class: inhibitors; also: nearly all actives have a fitted effect of over 70% in size
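AlphaScreen: HP1-beta (50 nM) preformed 30 min with biotin-H3(1-18)K9me3 peptide (50 nM) in PBS pH 7.4, 0.01% Tween-20. Compound added for 30 min at RT, then streptavidin donor/nickel chelate acceptor beads (10 ug/mL) for 30 min.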
JMJD2A Tudor – blocks the human JMJD2A Tudor domain | Potency, µM (highest dose often 114 µM), inactives show at the highest dose activity change, negative = inhibition, most hits filed as inhibitors | 390,000 compounds, 4.4% hits | AlphaScreen JMJD2A-Tudor / H3K4me3 peptide binding | O75164 | AID 504339; also: % is scaled to controls: 0 for no effect and ±100 for the full control effect; nearly all actives have a fitted effect of over 50% in size
GLS inhibitor – glutaminase GLS (human) inhibition. GLS enzymatic activity, qHTS titration. AID 624170. 410,000 compounds, 0.21% hits. Potency, µM (series often up to 45.5 µM), inactives show top-dose activity change, negative = inhibition, actives largely listed as inhibitors. O94925; also: % is scaled to controls: 0 for no effect and ±100 for the full control effect
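Human kidney-isoform GLS in 45 mM KH2PO4 pH 8.2, 0.02% Tween-20, with compound, started with 1mM L-Glutamine (added stock). Glutamate oxidase/HRP/Amplex red coupled fluorescence read at start and after 30 min at RT.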
L3MBTL1 block – L3MBTL1 (human) inhibition; Q9Y468; AlphaScreen L3MBTL1–H3K9me1 peptide binding; 230,000 compounds, 0.66% hits; Potency, µM (highest dose often 57.1 µM), without a hit: top-dose activity, negative = inhibition, hits mostly inhibitors; also: % is scaled to controls: 0 for no effect and ±100 for the full control effect; nearly all actives have a fitted effect of over 60% in size
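L3MBTL1 (50 nM) pre-complexed 30 min with biotinylated H3(1-15)K9me1 peptide (75 nM), then compounds added for 30 min at room temperature; AlphaScreen streptavidin donor/nickel chelate acceptor beads (10 ug/mL final) read after 30 min dark incubation.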
BAZ2B inh – inhibitors of human BAZ2B bromodomain | 360,000 compounds, 4.4% hits | AID 504333 | AlphaScreen BAZ2B-H3K14Ac peptide displacement | Potency, µM (titrated, usually from 114 µM), for the others: top-dose activity change, negative = inhibition, most hits filed as inhibitors | Q9UIF8; also: % is scaled to controls: 0 for no effect and ±100 for the full control effect; nearly all actives have a fitted effect of over 60% in size
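AlphaScreen displacement: compounds (up to 110uM) incubated 30 min at room temperature with a preformed 50 nM BAZ2B/50 nM biotinylated H3K14Ac peptide complex in PBS pH 7.4 with Tween-20. Donor and acceptor beads at 10 ug/mL final added, 20 min light-protected before reading.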
* hit, by the source's call; u = inconclusive; x = no result shown; [ ] = another dose, or the depositor's remark. Only some compounds are listed: those with a hit (about 10% of all), similar ones and a draw of the others. Calls follow the shape of the dose curve; as a rule, active = well fitted curve in the direction sought with a large enough effect; inconclusive = small, poorly fitted or top-dose-only effect, or another doubt; inactive = no such curve, though single readings can be large; an effect the other way counts as inactive or inconclusive. Potency is read from the fitted curve at half-maximal effect.

SMILES	G9a inh	HP1b chromo inh	JMJD2A Tudor	GLS inhibitor	L3MBTL1 block	BAZ2B inh
Cc1ccc(S(=O)(=O)NC(Cc2cnc[nH]2)C(=O)O)cc1 (stereo not drawn)	u	12%	13µM*	11%	4%	-25%
O=C(NC1CC2CCCC(C1)N2)c1ccccc1 (stereo not drawn)	x	42%	-1%	-16%	13%	12%
O=C(CN1CCCCC1)c1ccc(F)cc1	u	66%	-7%	-5%	2%	-3%
CC(=O)Nc1ccc(C=C2C(=O)NC(=O)NC2=O)cc1	x	40%	-9%	1%	x	x
CN1C(=O)/C(=C/c2ccc(Cl)s2)C(=O)NC1=S	x	7%	25µM*	69%	4%	-38%
CC(=O)OC1CC(OC2C(O)CC(OC3C(O)CC(O[C@H]4CC[C@]5(C)C6CC[C@]7(C)[C@@H](C8=CC(=O)OC8)[C@@H](O)C[C@]7(O)[C@@H]6CC[C@@H]5C4)OC3C)OC2C)OC(C)C1OC1OC(CO)C(O)C(O)C1O (stereo partly drawn)	x	x	x	-4%	x	x
Cc1ccc(NC(=O)CSc2nc(-c3ccco3)cc(C(F)(F)F)n2)c(C)c1	16%[59 µM]	42%	4%	1%	x	1%
CN(C)c1ccc(C=C2C(=O)NC(=O)NC2=O)cc1	x	1%[57 µM]	-1%	1%	x	x
Cn1c(O)c(C(=O)c2ccccc2F)c(=O)n(C)c1=O	11µM*	28%	-17%	-2%	x	-30%
CN1C(=O)C(=Cc2ccc(Sc3ccccc3)o2)C(=O)N(C)C1=O	8.9µM*	27%	-4%	4.5µM*	-1%	-29%
CC(C)N1CCN(Cc2cccc([N+](=O)[O-])c2)CC1	3.5µM*	u	0.89µM*	-26%	x	50µM*
Cc1cc2c(cc(C(=O)N3CCC(C(=O)NC4CCCC4)CC3)n2Cc2c(F)cccc2Cl)o1	-137%[59 µM]	1%	u	6%	x	u
CCCCC[C@@H](/C=C/C=C\C/C=C\C/C=C\CCCC(=O)O)OO	27%[59 µM]	x	x	x	x	x
Cc1oc(-c2ccccc2Cl)nc1CN1C(=O)CN=C(c2ccccc2)c2cc(Cl)ccc21	-34%[59 µM]	34%	-10%	2%	x	-5%
COc1ccc(CCNC(=O)c2ccc3c(c2)CCN3S(=O)(=O)c2ccc(C)cc2)cc1OC	5µM*	-14%	-27%	0%	x	-17%
CCN(CC)c1ccc(N=Cc2c(O)n(CCc3ccc(OC)c(OC)c3)c(=O)[nH]c2=O)cc1	7.1µM*	4%	-29%	37%	-15%	-3%
CC(C)(C)NCC(O)c1cc(Cl)c(N)c(C(F)(F)F)c1 (stereo not drawn)	-45%[12.7 µM]	x	x	0%	x	x
CNC(C)[C@@H](O)c1ccc(O)cc1 (stereo partly drawn)	-10%[12.7 µM]	x	x	14%	x	x
O=C1C2CCCN2C(c2cccnc2)N1c1ccc(Cl)cc1 (stereo not drawn)	-25%	41%	-14%	2%	8%	8%
CC1(C)NC(=O)[C@H]2CCCN21	x	41%	3%	0%	x	x
C[N+]1(C)C2CC[C@H]1CC(OC(=O)C(CO)c1ccccc1)C2 (stereo partly drawn)	1%[59 µM]	40%	-4%	-9%	6%	-4%
CN1CCC(O)(c2cccs2)C(C(=O)c2cccs2)C1 (stereo not drawn)	25µM*	6%	-18%	0%	1%	-18%
O=C1NC(=O)N(CCc2ccc(F)cc2)C(=O)/C1=C\C=C\c1ccccc1	u	23%	-29%	79%	x	-24%
Cc1c(OC(=O)N(C)C)ccc2c1O/C(=C\c1ccco1)C2=O	32µM*	10%	-17%	-1%	x	56µM*
COc1cc(C(=S)N2CCOCC2)cc(OC)c1OC(=O)Cc1ccccc1	45µM*	-21%	-23%	0%	x	1%
SMILES	G9a inh	HP1b chromo inh	JMJD2A Tudor	GLS inhibitor	L3MBTL1 block	BAZ2B inh
CC/C(CC(c1ccccc1)c1c(O)c2ccccc2oc1=O)=N\NC(N)=S (stereo not drawn)	-6%[59 µM]	u	3.2µM*	10%	-10%	-1%
COc1ccc2o/c(=N\O)c(C(=O)Nc3ccc(C)cc3)cc2c1	50µM*	22%	-22%	25%	-2%	-4%
C=CCN	15%[59 µM]	x	x	x	x	x
CC1=C2CCC3C4CCC(=O)[C@@]4(C)CCC3[C@]2(C)CCC1=O (stereo partly drawn)	-35%[2.33 µM]	x	x	x	x	x
CCOC(=O)c1ccc(-n2c(N)c(C(=O)NCC3CCCO3)sc2=S)cc1 (stereo not drawn)	10µM*	14µM*	u	-17%	-9%	u
CC1=C2CC3C(CC=C4C[C@@H](O)CC[C@@]43C)[C@@H]2CC[C@]12O[C@@H]1C[C@H](C)CN[C@H]1[C@H]2C (stereo partly drawn)	-8%[59 µM]	x	x	x	x	x
CC1OC(OC2C(O)CC(OC3C(O)CC(OC4CCC5(C)C(CCC6C5CCC5(C)C(C7=CC(=O)OC7)CCC65O)C4)OC3C)OC2C)CC(O)C1O (stereo not drawn)	13%[59 µM]	x	x	-3%	x	x
CN(C)CCc1c[nH]c2cccc(OP(=O)(O)O)c12	x	x	x	12%[99.4 µM]	x	x
Cc1cc(OC(C)C(=O)NCc2cccnc2)c2c3c(c(=O)oc2c1)CCC3 (stereo not drawn)	37%	95%	89µM*	-20%	x	-8%
COc1ccc(OC)c(CC(C)N)c1 (stereo not drawn)	x	x	x	4%[99.4 µM]	x	x
O=C(Cc1ccccc1)N1CCN(Cc2ccccc2Cl)CC1	45µM*	u	18µM*	4%	x	20µM*
C=CC[N+]1(C)CC[C@]23c4c5ccc(O)c4O[C@H]2C(=O)CC[C@@]3(O)[C@H]1C5 (stereo partly drawn)	1.6µM*	u	u	44%	6%	-7%
S=c1[nH]nc(-c2ccccc2)n1C1C=CCCC1 (stereo not drawn)	u	5%	3.2µM*	u	-7%	-3%
Nc1ccnn1C1CCNCC1	22µM*	u	-17%	1%	10%	3%
CC1(C)N(O)C2CCCCC2N1O (stereo not drawn)	8.9µM*	48%	2.8µM*	26%	14%	-9%
Cc1cccc(-n2c(C)n[nH]c2=S)c1C	u	45%	45µM*	23%	x	5%
Cn1c(=O)c2c(nc(N/N=C/c3c(O)n(C4CCCCC4)c(=S)[nH]c3=O)n2C)n(C)c1=O	22µM*	u	79µM*	u	-26%	50µM*
Cn1c(=O)c2c(-c3ccccc3)n3c(c2n(C)c1=O)C(c1cc(Cl)ccc1O)Nc1ccccc1-3 (stereo not drawn)	u	17%	-25%	1%	x	-22%
COc1cc(OC)c(OC)cc1CN1CCN(C(=O)Cc2ccccc2)CC1	7.9µM*	u	18µM*	1%	0%	u
O=C1c2ccccc2C(=O)C1C(=O)C(c1ccccc1)c1ccccc1	u	x	x	18%	x	x
